In the supplement of paper PMC11732987, “Enantioselective OTUD7B fragment discovery through chemoproteomics screening and high-throughput optimisation” (Communications Chemistry, 2025):

Tests used:
Assay in all cases: log2 ratio of Biotin-Ahx-Ub-VS probe labelling (fragment/DMSO); higher = less target engagement (more negative = stronger competition), active = hit call of the paper (q ≤ 0.05, log2 ratio ≤ -1)
Details in all cases: compound concentration: 200 uM; treatment time: 3 h
USP19 = target: T1, USP19 (UniProt O94966)
T1 sequence (whole entry): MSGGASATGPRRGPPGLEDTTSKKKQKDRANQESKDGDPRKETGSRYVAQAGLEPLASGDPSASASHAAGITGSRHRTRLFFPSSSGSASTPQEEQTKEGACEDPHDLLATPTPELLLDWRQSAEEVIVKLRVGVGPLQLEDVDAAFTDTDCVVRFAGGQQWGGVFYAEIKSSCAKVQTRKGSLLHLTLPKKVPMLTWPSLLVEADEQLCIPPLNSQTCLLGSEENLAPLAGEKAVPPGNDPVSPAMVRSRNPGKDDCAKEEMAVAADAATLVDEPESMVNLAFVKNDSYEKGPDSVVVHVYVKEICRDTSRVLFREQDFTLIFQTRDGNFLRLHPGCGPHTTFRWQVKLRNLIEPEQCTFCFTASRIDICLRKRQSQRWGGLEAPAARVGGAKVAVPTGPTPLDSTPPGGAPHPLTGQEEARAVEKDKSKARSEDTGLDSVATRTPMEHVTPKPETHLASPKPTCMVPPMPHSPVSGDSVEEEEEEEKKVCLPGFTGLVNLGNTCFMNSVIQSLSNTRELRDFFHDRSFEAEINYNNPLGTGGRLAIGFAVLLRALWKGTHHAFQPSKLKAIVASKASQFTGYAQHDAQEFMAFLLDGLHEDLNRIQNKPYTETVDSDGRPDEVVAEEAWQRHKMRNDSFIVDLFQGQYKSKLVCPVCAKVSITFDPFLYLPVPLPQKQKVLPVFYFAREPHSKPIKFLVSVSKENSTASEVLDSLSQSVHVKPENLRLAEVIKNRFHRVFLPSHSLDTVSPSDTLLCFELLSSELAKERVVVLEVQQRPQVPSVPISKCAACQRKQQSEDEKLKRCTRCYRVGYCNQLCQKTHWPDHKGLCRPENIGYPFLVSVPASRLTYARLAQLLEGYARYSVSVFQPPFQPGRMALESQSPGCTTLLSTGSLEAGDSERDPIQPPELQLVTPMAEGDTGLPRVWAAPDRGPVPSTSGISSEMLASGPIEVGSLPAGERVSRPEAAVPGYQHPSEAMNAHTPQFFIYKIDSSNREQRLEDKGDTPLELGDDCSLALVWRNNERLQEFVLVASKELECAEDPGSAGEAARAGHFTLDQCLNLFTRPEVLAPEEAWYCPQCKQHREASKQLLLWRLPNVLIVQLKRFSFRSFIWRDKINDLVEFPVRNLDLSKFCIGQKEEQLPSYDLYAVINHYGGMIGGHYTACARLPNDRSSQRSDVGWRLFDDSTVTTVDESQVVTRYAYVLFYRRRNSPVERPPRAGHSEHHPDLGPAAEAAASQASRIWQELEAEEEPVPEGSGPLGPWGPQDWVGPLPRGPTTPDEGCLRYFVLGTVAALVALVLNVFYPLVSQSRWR
Summary of the method: (§1)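 The table lists average log2 ratios of fragment over vehicle, from an unpaired t-test on global-median-normalised Spectronaut label-free quantities. Proteins with ≥2 unique peptides were used. Samples were HEK293T lysate (495 µg) treated in triplicate with fragment at 200 µM or vehicle for 3 h, then with Biotin-Ahx-Ub-VS (0.5 µM final) for 1 h, with labelled DUBs NeutrAvidin-enriched and run by diaPASEF LC-MS/MS.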

USP22 = target: T2, USP22 (UniProt Q9UPT9)
T2 sequence (whole entry): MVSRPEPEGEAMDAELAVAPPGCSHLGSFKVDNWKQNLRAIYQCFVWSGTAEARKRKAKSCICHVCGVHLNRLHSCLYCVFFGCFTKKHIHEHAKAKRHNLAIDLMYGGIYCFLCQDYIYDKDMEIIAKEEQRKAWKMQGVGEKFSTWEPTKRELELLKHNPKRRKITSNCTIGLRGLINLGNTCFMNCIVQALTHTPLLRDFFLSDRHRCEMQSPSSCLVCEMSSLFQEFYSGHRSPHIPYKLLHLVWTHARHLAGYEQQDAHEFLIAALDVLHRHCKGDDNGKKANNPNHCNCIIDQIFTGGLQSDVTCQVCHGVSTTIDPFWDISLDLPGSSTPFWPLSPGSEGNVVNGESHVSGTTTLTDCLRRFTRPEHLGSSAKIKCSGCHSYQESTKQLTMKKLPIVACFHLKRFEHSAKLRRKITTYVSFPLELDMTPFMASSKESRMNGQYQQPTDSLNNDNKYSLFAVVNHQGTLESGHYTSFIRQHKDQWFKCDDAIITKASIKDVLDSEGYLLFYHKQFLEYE
Summary of the method: as §1

USP24 = USP24 (UniProt Q9UPU5)
Chain of USP24 (Q9UPU5 whole entry): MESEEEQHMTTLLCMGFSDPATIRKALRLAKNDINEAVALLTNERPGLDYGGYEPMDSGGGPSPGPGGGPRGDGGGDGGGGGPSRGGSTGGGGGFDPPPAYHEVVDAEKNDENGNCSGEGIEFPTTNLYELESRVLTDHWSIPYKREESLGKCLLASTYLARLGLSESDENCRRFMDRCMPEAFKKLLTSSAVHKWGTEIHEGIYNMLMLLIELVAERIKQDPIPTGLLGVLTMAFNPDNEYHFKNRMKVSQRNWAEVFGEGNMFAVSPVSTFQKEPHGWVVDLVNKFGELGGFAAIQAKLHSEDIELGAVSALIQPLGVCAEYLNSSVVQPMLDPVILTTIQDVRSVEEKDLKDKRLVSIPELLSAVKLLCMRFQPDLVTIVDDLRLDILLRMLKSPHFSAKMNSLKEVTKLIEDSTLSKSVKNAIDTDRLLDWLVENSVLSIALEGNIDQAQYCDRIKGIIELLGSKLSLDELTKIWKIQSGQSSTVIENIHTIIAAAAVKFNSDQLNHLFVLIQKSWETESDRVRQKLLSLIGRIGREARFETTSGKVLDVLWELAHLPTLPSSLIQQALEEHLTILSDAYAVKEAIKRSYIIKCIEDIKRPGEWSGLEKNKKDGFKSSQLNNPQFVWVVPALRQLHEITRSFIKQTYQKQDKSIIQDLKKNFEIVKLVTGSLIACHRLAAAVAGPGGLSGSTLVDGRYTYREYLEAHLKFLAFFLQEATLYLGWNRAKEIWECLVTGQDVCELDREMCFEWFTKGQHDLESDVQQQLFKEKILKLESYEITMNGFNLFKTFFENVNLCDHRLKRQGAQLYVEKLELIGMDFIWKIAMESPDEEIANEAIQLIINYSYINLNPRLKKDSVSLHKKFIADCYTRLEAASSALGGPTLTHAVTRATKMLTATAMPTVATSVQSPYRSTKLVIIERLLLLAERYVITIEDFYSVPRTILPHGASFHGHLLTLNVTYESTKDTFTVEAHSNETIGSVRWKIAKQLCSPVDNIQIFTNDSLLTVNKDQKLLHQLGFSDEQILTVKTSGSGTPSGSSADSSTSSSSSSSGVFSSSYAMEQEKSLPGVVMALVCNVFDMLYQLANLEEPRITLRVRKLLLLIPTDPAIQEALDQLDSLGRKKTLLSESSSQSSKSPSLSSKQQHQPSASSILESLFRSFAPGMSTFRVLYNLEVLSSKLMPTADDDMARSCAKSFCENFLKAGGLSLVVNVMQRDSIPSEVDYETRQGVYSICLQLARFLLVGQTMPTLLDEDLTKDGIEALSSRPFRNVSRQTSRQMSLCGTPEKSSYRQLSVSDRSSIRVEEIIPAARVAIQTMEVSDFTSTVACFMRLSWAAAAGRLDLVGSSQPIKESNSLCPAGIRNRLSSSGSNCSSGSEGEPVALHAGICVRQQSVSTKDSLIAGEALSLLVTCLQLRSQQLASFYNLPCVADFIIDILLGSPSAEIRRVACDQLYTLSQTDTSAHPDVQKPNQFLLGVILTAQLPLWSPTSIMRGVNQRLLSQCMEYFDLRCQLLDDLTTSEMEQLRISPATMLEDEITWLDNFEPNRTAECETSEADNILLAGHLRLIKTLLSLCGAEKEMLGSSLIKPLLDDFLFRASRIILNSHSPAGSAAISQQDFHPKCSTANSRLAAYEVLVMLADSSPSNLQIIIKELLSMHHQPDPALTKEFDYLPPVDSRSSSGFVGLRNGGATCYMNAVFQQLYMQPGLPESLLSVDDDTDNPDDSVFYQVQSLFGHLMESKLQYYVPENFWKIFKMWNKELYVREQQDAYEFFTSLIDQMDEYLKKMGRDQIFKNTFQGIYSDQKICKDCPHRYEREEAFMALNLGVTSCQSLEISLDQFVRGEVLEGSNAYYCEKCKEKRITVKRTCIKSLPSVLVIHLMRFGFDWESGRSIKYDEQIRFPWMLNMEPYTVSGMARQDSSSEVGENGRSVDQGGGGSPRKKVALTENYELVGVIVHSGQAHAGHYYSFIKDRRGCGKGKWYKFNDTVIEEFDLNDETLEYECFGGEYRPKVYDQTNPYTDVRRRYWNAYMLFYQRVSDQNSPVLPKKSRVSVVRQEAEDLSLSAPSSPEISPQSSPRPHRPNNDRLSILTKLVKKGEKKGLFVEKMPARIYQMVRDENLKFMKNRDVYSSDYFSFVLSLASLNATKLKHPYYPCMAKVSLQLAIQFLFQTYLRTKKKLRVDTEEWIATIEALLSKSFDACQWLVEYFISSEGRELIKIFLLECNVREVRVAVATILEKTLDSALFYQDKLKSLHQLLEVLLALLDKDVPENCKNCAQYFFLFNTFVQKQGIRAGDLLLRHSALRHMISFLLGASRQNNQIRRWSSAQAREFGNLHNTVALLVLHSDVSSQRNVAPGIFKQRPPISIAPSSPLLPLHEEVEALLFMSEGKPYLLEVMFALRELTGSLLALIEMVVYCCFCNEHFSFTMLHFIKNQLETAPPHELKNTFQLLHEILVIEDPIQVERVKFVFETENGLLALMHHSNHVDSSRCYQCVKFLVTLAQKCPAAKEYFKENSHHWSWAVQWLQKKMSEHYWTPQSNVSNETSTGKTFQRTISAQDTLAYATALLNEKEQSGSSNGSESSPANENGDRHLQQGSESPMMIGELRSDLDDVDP
Summary of the method: as §1

USP25 = target: T3, USP25 (UniProt Q9UHP3)
T3 sequence (whole entry): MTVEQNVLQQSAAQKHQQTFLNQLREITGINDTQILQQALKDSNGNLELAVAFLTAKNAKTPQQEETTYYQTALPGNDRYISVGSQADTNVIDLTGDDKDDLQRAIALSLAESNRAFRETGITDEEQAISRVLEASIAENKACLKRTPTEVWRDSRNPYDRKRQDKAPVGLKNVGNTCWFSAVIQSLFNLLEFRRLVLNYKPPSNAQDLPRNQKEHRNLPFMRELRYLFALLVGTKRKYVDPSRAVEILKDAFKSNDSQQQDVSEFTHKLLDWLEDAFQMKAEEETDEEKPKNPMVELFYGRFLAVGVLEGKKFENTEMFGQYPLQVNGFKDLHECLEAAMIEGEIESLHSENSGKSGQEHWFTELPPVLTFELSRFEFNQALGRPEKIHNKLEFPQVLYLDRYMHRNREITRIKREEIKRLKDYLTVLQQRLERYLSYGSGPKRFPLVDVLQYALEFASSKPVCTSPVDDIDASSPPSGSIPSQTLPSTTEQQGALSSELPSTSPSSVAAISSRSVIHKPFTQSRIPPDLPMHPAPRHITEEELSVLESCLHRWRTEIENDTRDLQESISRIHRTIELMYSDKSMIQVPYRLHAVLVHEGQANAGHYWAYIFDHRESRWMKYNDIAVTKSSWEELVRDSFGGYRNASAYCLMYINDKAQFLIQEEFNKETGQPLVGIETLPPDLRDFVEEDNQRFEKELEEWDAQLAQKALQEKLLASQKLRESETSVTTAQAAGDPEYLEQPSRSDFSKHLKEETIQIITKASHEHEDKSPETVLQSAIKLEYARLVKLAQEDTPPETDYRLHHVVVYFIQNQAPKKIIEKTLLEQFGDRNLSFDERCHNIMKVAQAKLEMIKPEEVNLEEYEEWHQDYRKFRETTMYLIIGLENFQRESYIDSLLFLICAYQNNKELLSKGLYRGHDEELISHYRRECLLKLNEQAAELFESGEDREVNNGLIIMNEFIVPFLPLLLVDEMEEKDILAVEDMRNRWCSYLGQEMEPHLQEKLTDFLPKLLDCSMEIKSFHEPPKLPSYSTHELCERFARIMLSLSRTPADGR
Summary of the method: as §1

USP28 = target: T4, USP28 (UniProt Q96RU2)
T4 sequence (whole entry): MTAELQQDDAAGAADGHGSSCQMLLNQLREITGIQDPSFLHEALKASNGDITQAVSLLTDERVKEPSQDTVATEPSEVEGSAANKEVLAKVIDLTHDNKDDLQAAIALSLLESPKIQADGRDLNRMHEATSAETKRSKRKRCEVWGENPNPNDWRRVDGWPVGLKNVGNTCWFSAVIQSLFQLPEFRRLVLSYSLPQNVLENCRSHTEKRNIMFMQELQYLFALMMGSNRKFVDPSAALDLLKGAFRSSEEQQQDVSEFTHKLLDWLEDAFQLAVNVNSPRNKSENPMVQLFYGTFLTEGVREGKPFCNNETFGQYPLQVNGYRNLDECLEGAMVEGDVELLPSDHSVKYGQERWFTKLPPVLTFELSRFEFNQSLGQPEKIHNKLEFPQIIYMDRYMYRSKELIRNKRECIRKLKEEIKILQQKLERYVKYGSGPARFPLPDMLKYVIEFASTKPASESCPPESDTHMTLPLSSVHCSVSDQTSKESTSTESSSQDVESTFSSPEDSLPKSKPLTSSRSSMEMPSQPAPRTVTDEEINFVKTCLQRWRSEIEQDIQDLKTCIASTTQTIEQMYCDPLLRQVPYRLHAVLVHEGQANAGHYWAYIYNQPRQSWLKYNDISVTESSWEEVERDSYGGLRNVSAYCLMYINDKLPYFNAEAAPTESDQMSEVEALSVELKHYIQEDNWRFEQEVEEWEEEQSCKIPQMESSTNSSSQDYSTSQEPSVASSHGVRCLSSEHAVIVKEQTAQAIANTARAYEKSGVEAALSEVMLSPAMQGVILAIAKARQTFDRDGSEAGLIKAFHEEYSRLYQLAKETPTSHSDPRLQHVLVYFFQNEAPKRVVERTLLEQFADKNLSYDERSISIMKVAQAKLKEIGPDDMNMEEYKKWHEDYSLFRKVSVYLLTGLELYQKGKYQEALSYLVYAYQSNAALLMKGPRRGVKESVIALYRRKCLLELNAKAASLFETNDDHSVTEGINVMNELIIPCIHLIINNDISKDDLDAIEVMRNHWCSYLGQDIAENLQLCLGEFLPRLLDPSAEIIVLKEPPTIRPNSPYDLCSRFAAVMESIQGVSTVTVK
Summary of the method: as §1

Measured: log2 ratio of Biotin-Ahx-Ub-VS probe labelling

O=C(CCl)N1CCOCCC1c1ccccc1 (stereo not given)
inactive: USP19 -0.132 | USP22 0.147 | USP24 -0.633 | USP25 0.0233 | USP28 -0.12
